HCMV inh: qHTS Assay for inhibitors of the human cytomegalovirus (HCMV). 4.5% of 410,000 active. HFF cells, HCMV-luciferase reporter, 72 h; stronger effect = lower value. activity change, negative = inhibition, % at 57.5 µM; in the data active = activity change below about -60%; inconclusive = no clear call, values can overlap the other calls; inactive = above about -39%
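Two compound doses tested in HFFs infected with HCMV-luciferase, MOI 1 PFU/cell, 72 h at 37C. Lysate luminescence read with OneGlo; data normalized against buffer-only and 10uM Salinomycin inhibitor controls.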
FBPA Giardia inh: qHTS Assay for Inhibitors of Fructose-1,6-bisphosphate Aldolase from Giardia Lamblia; purified Giardia FBPA; Potency, µM (highest dose often 59.6 µM), inactives show top-dose activity, negative = inhibition, hits mostly inhibitors; 0.71% of 290,000 active; also: potency is read from the fitted curve at half-maximal effect; nearly all actives have a fitted effect of over 55% in size
Target sequence (A8B2U2 whole entry, looked up): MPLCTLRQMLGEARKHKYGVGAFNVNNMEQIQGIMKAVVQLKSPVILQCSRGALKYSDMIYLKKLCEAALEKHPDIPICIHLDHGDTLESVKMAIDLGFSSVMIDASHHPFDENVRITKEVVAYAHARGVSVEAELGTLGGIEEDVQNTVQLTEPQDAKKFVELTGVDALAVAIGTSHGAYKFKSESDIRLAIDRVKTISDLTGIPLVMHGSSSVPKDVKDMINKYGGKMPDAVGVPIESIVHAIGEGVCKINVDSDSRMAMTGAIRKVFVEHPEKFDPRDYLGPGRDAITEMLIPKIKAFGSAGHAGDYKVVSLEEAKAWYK
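Giardia FBPA (40 nM reagent) was preincubated 10 min at RT with compound (up to 57.5 uM final), then substrate plus GAPDH/TPI/NAD/arsenate coupling system with diaphorase/resazurin was added; resorufin fluorescence (525/598 nm) was read after 20 min.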
FMDV inh: High Throughput Screening for Foot and Mouth Disease Virus Antivirals | FMDV antiviral cell-based qHTS | Potency, µM (titrated, usually from 57.9 µM), without a hit: at the top dose activity change, negative = inhibition, most hits filed as inhibitors | 1.2% of 410,000 active | AID 1159524, 2015; calls by dose curve; tested in HEK293T cells; also: read-out not given here; potency is read from the fitted curve at half-maximal effect; nearly all actives have a fitted effect of over 45% in size
Vaccinia Venus: qHTS for Stage-Specific Inhibitors of Vaccinia Orthopoxvirus: Venus Reporter Primary qHTS | Vaccinia virus Venus reporter expression, fluorescence | Potency, µM (series often up to 36.5 µM), inactives show at the highest dose activity change, negative = inhibition, most hits filed as inhibitors | 0.46% of 330,000 active; calls by dose curve; tested in A549 cells; also: potency is read from the fitted curve at half-maximal effect; nearly all actives have a fitted effect of over 30% in size
HCV inhibitor: qHTS Assay for Inhibitors of Hepatitis C Virus (HCV); Huh7.5.1 HCVcc-Cre infection, luciferase reporter, 44 h; Potency, µM (titrated, usually from 41.8 µM), inactives show top-dose activity change, negative = inhibition, most hits filed as inhibitors; 3.4% of 340,000 active; also: potency is read from the fitted curve at half-maximal effect
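After 44 h co-culture of compound, cells and HCVcc-Cre (~0.5 moi), substrate is added for 15 min at room temperature and luciferase measured over 15 sec. Cells were seeded at 1,000/well and pre-cultured 4 h.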
VACV mCherry inh: qHTS for Stage-Specific Inhibitors of Vaccinia Orthopoxvirus: mCherry Reporter Primary qHTS; Vaccinia virus mCherry reporter infection, fluorescence; Potency, µM (highest dose often 36.5 µM), for inactives: top-dose activity change, negative = inhibition, most hits filed as inhibitors; 0.63% of 310,000 active; calls by dose curve; tested in A549 cells; also: potency is read from the fitted curve at half-maximal effect; nearly all actives have a fitted effect of over 35% in size
Starred values were filed as active, the others as inactive; i = inactive; ? = inconclusive; · = not tested or not shown; + = active, no number; ! = a repeat was not active; [ ] = remark or other dose. An excerpt weighted towards active compounds, which were near 7.5% of everything screened. Unless noted, calls follow the shape of the dose curve; as a rule, active = well fitted curve in the direction sought with a large enough effect; inconclusive = small, poorly fitted or top-dose-only effect, or another doubt; inactive = no such curve, though single readings can be large; an effect the other way counts as inactive or inconclusive. % is scaled to controls: 0 for no effect and ±100 for the full control effect.

SMILES	HCMV inh	FBPA Giardia inh	FMDV inh	Vaccinia Venus	HCV inhibitor	VACV mCherry inh
Cc1ccc(N(CC(=O)NCc2ccccc2)C(=O)c2csnn2)cc1	-15.5	16.2%	38.3%	-22.8%	-0.9%	-1.4%
CCOc1ccccc1Nc1nnc(SCC(=O)Nc2nc(-c3ccc(OC)cc3)cs2)s1	1.0	-0.5%	9.6%	-15.4%	-15.3%	-8.6%
CN(c1ccccc1)S(=O)(=O)c1cccc(NC(=O)CSc2ncn[nH]2)c1	-68.2*	-0.6%	35.5µM*	-28.9%	?	-27.4%
CCOc1ccc2nc3c(cc2c1)CN(CCOC)C(=NCCOC)S3	-61.0*	-26.4%	-9.4%	-19.3%	-18.4%	-15.3%
Cn1nc(C(F)(F)F)c(/C=N/OC(=O)c2ccccc2)c1SCc1ccc(Cl)cc1	-72.5*	10.0%	-9.2%	·	?	·
Cc1sc2ncnc(NCC(O)c3ccc([N+](=O)[O-])cc3)c2c1C (stereo not drawn)	-78.5*	4.6%	?	-12.4%	11.2µM*	-3.7%
c1ccc2nc(OCCN3CC3)ccc2c1	-64.0*	0.6%	23.2%	?	?	?
COc1cc(/C=C/C(=O)O)ccc1O	·	4.0%	-5.6%	?	19.6%	2.6%
COc1ccc(NS(=O)(=O)c2cc(OC)ccc2NC(=O)c2cc(C)oc2C)cc1	23.5	-1.5%	0.0%	?	4.47µM*	?
C=CC[C@H](CC(=O)N(CCO)Cc1ccccc1)C(=O)N[C@@H](COC(=O)[C@@H](CC=C)Cc1ccc(F)cc1)Cc1c[nH]c2ccccc12	31.6	·	?	10µM*	22.4µM*	11.2µM*
Cc1cn2c(=O)cc(COC(=O)c3cccc(NC(=O)COc4ccccc4Cl)c3)nc2s1	45.4	·	8.91µM*	-5.7%[7.34 µM]	·	-8.0%[7.34 µM]
CC(C)CN=C(NS(=O)(=O)c1ccccc1)C(Cl)(Cl)Cl	-99.5*	0.9%	?	?	5.01µM*	?
O=C(Nc1ccccc1N1CCN(C(=O)c2ccc(Cl)cc2)CC1)c1ccc([N+](=O)[O-])o1	·	·	-19.6%	?	?	?
O=C(NC(=S)Nc1nc(-c2ccc([N+](=O)[O-])cc2)cs1)c1ccco1	-83.7*	·	8.3%	-12.0%	-4.1%	-14.7%
CCOC(=O)c1sc(NC(=O)c2cccc(S(=O)(=O)N3c4ccccc4CC3C)c2)cc1C (stereo not drawn)	12.8	3.8%	0.0%	-22.2%	3.98µM*	-5.4%
CCc1nnc(NC(=O)c2ccc(S(=O)(=O)N3CCCc4ccccc43)cc2)o1	-64.4*	?	·	-27.1%	?	-29.5%
Cc1oc(-c2cccc(Cl)c2)nc1CN1CCC(C(=O)N2CCN(c3ccccc3F)CC2)CC1	-25.2	2.4%	?	15.8µM*	?	?
COc1cc(OC)cc(-c2nc3n(n2)C(c2ccccc2F)C(C(=O)Nc2cccnc2)=C(C)N3)c1 (stereo not drawn)	-19.9	·	-4.8%	-16.1%	·	-9.2%
O=C(Nc1cccc(Cl)c1N1CCCC1)c1ccc([N+](=O)[O-])o1	1.9	-4.6%	-24.3%	-10.6%	?	-11.0%
CC1CN(c2ncnc3c2c(-c2ccccc2)cn3-c2ccc(F)cc2)CC(C)O1 (stereo not drawn)	7.7	-6.5%	?	-12.3%	10µM*	-12.1%
O=C(OCn1nnc2ccccc2c1=O)c1cccnc1	21.8	3.3%	3.0%	0.5%	27.1%	-7.0%
Cc1nn(CC(=O)Nc2ccc3nc4n(c(=O)c3c2)CCCC4)c(C)c1[N+](=O)[O-]	-21.2	·	-17.6%	·	-10.9%	·
CC1(C)OC(=O)C2=C(C[C@@H](C3CCCC3)O[C@H]2c2ccc(Cl)cc2)O1	-28.7	·	-16.6%	-1.6%	·	0.7%
O=C(CNc1cc(S(=O)(=O)N2CCCC2)ccc1OCC(F)(F)F)Nc1cccc(C(F)(F)F)c1	-68.6*	-14.2%	?	?	11.2µM*	?
CCOc1ccc(NC(=O)c2sc3nc4c(cc3c2N)CCCCCC4)cc1	4.9	·	0.0%	-10.6%[7.34 µM]	·	-12.9%[7.34 µM]
SMILES	HCMV inh	FBPA Giardia inh	FMDV inh	Vaccinia Venus	HCV inhibitor	VACV mCherry inh
O=C(CSc1nnc(CNC(=O)c2ccc(F)cc2)o1)Nc1nccs1	3.9	9.7%	-8.2%	-7.5%	-14.3%	-12.5%
COc1ccc(CCNC(=O)CSc2nnc3ccc(-c4ccccn4)nn23)cc1	-28.3	·	-4.1%	-27.7%	3.6%	-2.8%
Cn1nnnc1Sc1ncnc2scc(-c3ccc[nH]3)c12	-97.8*	·	?	·	·	·
CCCN1C(=O)COCc2cc(-c3ccc(N(C)C)cc3)ccc21	74.9	·	·	·	·	·
CCOCCCNC(=O)c1ccc2c(c1)ncn2-c1ccc(CC)cc1	-64.3*	7.8%	9.8%	·	-10.5%	·
CCCN(CCC)CCCNC(=O)Cn1cnc2sc(C)c(S(=O)(=O)N3CCC(C)CC3)c2c1=O	56.0	-4.0%	-4.6%	3.2%	12.8%	-7.1%
CC(=O)Nc1ccc(Nc2nc(-c3sc(C)nc3C)cs2)cc1	-28.9	10.5%	31.6µM*	-12.6%	?	-13.0%
COCCNCCCCOc1c(Cl)cc(C)cc1Br	-5.0	-25.6%	-29.0%	·	11.2µM*	·
C=CCN(c1ccccc1Cl)S(=O)(=O)c1cccc(C(=O)OCC(=O)N(C)C2CCS(=O)(=O)C2)c1 (stereo not drawn)	-30.6	-0.4%	-28.1%	-11.1%	3.55µM*	-29.1%
COc1ccc2c(C(=O)c3ccc(C)cc3)n(CCCC(N)=O)[n+]([O-])c2c1	7.4	·	17.9%	-11.8%	5.6%	-6.0%
COc1cc(NCc2ccccc2)c2ncn(C(C)C)c2c1	21.5	·	-14.1%	-23.0%	10µM*	-24.9%
Cc1ccc(S(=O)(=O)N(C)c2cc(S(=O)(=O)N3CCOCC3)c(C)cc2C)cc1	-8.0	2.0%	-18.3%	-7.2%	-25.5%	-7.9%
C=CCNc1ncnc2c1cnn2-c1ccc(Cl)cc1	145.2	-1.4%	0.4%	-6.9%	-17.7%	8.8%
c1ccc(-c2ccc(OCCCNC3CCCC3)cc2)cc1	-21.2	?	-29.5%	-19.3%	11.2µM*	?
CC1=NOC(=O)/C1=C\c1ccc(-c2ccc(Cl)cc2Cl)o1	-75.0*	0.5%	?	5.8%	-17.0%	-9.5%
CCOc1ccc(-n2c(-c3ccc(OC)cc3)c[n+]3c2CCCCC3)cc1	-98.6*	3.2%	?	-17.5%	7.94µM*	i
O=C(NCc1ccc2c(c1)CCN2C(=O)c1ccccc1)c1cc2ccccc2[nH]1	-6.2	·	-21.1%	-14.2%	·	-6.5%
COc1cc2oc3ccc(C#Cc4ccc(N)cc4)cc3c(=O)c2cc1OC	64.5	·	7.4%	-16.8%	12.6µM*	-21.9%

Source: PubChem (National Center for Advancing Translational Sciences (NCATS))
